Source: PubChem BioAssay (several laboratories)
TIM10 inh: growth inhibitors of isogenic TIM10 control yeast, primary screen, counter-screen for tim10-1 yeast inhibitor project, luminescence, uHTS. S. cerevisiae TIM10 strain growth, BacTiter-Glo luminescence, 24 h. inhibition, % at 10 µM. 330,000 tested, 1.4% active;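 active = inhibition of 40% or more at the single tested concentration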;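 note: wild-type TIM10 isogenic control strain grown at permissive 25 °C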
PfHsp90 yeast 2: growth inhibition of PfHsp90-expressing yeast, primary screen, antimalarial PfHsp90 inhibitor project, S. cerevisiae, BacTiter-Glo luminescence, single point, set 2; BacTiter-Glo ATP, 48 h; yeast lacking PDR1 and PDR3 efflux regulators; inhibition, % at 9.4 µM; 310,000 tested, 0.32% active;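 active = every replicate shows inhibition above about 80%, whatever the replicate mean, limit read from the data; inconclusive = mean inhibition reaches the set limit but some replicate falls short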;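 note: 0% = DMSO neutral controls and 100% = 20 µM radicicol positive controls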
tim23-1 inh: growth inhibitors of tim23-1 mutant yeast, primary screen, luminescence, uHTS; 330,000 tested, 1.3% active; AID 463212, 2010; inhibition, % at 20 µM; S. cerevisiae tim23-1 growth, BacTiter-Glo luminescence, 24 h;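 active = growth inhibition of the mutant yeast at or above 50%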;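 note: temperature-sensitive mutant grown at 25 °C; plate controls were DMSO-treated mutant yeast for no effect and medium wells lacking yeast for full effect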
tim10-1 inh: growth inhibitors of tim10-1 mutant yeast, primary screen, luminescence, uHTS; S. cerevisiae tim10-1 ts strain growth, BacTiter-Glo, 24 h; inhibition, % at 20 µM; 330,000 tested, 2.2% active;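 active = inhibition of at least 40%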;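 note: mutant grown at 25 °C; 0% = DMSO wells with yeast and 100% = wells holding no yeast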
SKKanGAS inh: S. pyogenes SKKanGAS growth inhibitors in kanamycin, primary screen, streptokinase expression inhibitor project, SKKanGAS strain, BacTiter-Glo luminescence. 6 h. inhibition, % at 7.5 µM. 300,000 tested, 1.3% active. AID 1662, 2009;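 active = mean replicate score, as percent of positive control median, at least 50; inconclusive = mean below 50 but one replicate at or above 50; inactive = mean and every replicate below 50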;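 note: strain carries kanamycin resistance gene driven by streptokinase promoter and grows in 40 µg/ml kanamycin; loss of luminescence reflects streptokinase promoter inhibition or plain growth inhibition; 0% = median of DMSO wells and 100% = positive control at its reference dose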
tim10-1 confirm: growth inhibitors of tim10-1 mutant yeast, confirmation, single concentration, luminescence, S. cerevisiae; shares compounds with tim10-1 inh; S. cerevisiae tim10-1 ts strain growth, BacTiter-Glo, 24 h; inhibition, % at 20 µM; 7,400 tested, 56% active;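 active = inhibition of yeast growth at or above a set limit in either of two repeat tests at 20 µM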;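 note: tim10-1 mutant grown at permissive 25 °C to find synthetic lethal compounds; 0% = DMSO yeast wells and 100% = medium wells without yeast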
TIM10 conf: growth inhibitors of wild-type TIM10 yeast, confirmation, counter-screen for tim10-1 synthetic lethality project, single concentration, luminescence, S. cerevisiae; S. cerevisiae tim10 strain growth, BacTiter-Glo luminescence, 24 h; inhibition, % at 10 µM; shares compounds with TIM10 inh; 4,600 tested, 63% active; AID 463215, 2010;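 active = inhibition of yeast growth at or above a set limit in either of two replicates at 10 µM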;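 note: this counterscreen used the strain with wild-type TIM10; 0% = yeast with DMSO and 100% = medium wells lacking yeast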
* hit, by the source's call; u = inconclusive; x = no result shown. This is a sample that favours compounds with a hit; in the whole collection about 4.4% have one here.

SMILES | TIM10 inh | PfHsp90 yeast 2 | tim23-1 inh | tim10-1 inh | SKKanGAS inh | tim10-1 confirm | TIM10 conf
C=CCc1c(C)nc(-c2ccccc2)nc1Nc1ccccc1O | 63* | 3 | 39 | 47* | -11 | 54* | 54*
COc1ccc2[nH]c3c(=O)n4c(nc3c2c1)SCC4 | 40* | -22 | 28 | 45* | 5 | 37* | 18
Cc1cccn2cc(-c3ccc(S(=O)(=O)N4CCCCC4)cc3)nc12 | 48* | 8 | 45 | 62* | -7 | 70* | 63*
O=C1OC(c2ccc(F)cc2)=C/C1=C\c1ccc([N+](=O)[O-])o1 | 64* | x | -142 | 71* | 68* | 41* | 59*
O=C(N/N=C/c1sc(N2CCCCC2)nc1-c1cccs1)C1CC1 | 47* | 14 | 48 | 47* | -11 | 36* | 36*
CSc1ccccc1C(=O)NCCCn1ccnc1 | -1 | 11 | -1 | -5 | -9 | x | x
Cc1ccccc1OCC(=O)Nc1ccc(Cc2ccncc2)cc1 | 41* | -1 | 36 | 42* | -21 | 40* | 20
COc1ccccc1-c1c(-c2ccc(OCC(=O)NN)cc2O)n[nH]c1C(F)(F)F | 0 | 25 | 5 | 12 | -2 | x | x
N#C/C(=C\c1ccccc1)C(=O)Nc1cc(S(=O)(=O)N2CCOCC2)ccc1N1CCCC1 | 49* | 2 | 49 | 52* | 4 | 33* | 24
O=C(Nc1nc2ccc(F)cc2s1)c1cccc(S(=O)(=O)N2CCc3ccccc32)c1 | 50* | 13 | 28 | 40* | 44 | 21 | -1
c1ccc(-c2nnc(N3CCN(c4ccccn4)CC3)c3ccccc23)cc1 | 41* | x | 33 | 52* | 16 | 29 | 8
O=C(c1cccc2ccccc12)n1nnc2ccccc21 | 59* | x | 0 | 66* | -1 | 61* | 73*
O=C(c1cc(-c2ccco2)on1)N1CCN(C(c2ccccc2)c2ccccc2)CC1 | 67* | -14 | 30 | 62* | 6 | 62* | 58*
OCCn1nc(-c2ccccc2)cc1-c1ccccc1 | -1 | 7 | 21 | 8 | 0 | x | x
CCCN1C(=O)/C(=C/c2ccncc2)SC1=S | 53* | -1 | 46 | 45* | -2 | 24 | -17
Cc1cc2c3c(c1)C1(SCC(=O)N1c1ccc(F)cc1)C(=O)N3C(C)(C)CC2C (stereo not drawn) | 42* | 7 | 45 | 48* | 6 | 40* | 41*
CCCCn1c(N)c(N(CCC(C)C)C(=O)c2ccc(C)c(S(=O)(=O)N3CCOCC3)c2)c(=O)[nH]c1=O | -1 | x | -7 | -2 | -11 | x | x
Cc1ccccc1C(=O)O/N=C(\N)c1cccc([N+](=O)[O-])c1 | 50* | 9 | 48 | 68* | -1 | 74* | 48*
COc1ccc(C(C)NC(=O)c2ccncc2)cc1 (stereo not drawn) | 3 | 21 | -24 | -20 | -1 | x | x
O=S(=O)(c1ccc(Cl)c(NC(=S)Nc2ccccc2N2CCOCC2)c1)N1CCOCC1 | 14 | -10 | 29 | 33 | 2 | x | x
C[C@H](CO)N1C[C@H](C)[C@@H](CN(C)Cc2ccncc2)Oc2ccc(NC(=O)CCCCCC(=O)Nc3ccccc3N)cc2C1=O | -5 | 10 | 11 | 5 | x | x | x
O=C1/C(=C/c2cccs2)SC(=S)N1c1cccc(O)c1 | 61* | 8 | 47 | 41* | 10 | 57* | 61*
Cc1cc(NC(=O)COC(=O)C(Nc2ccc(C(F)(F)F)cc2Cl)C(C)C)no1 (stereo not drawn) | 50* | 15 | 43 | 53* | 29 | 23 | 43*
CN(C)CCCN(C(=O)C1COc2ccccc2O1)c1nc2cc3c(cc2s1)OCO3 (stereo not drawn) | 55* | -15 | 40 | 56* | -1 | 49* | 44*
COc1ccc(C2CC2/C(=N/OC(=O)c2cccs2)c2ccccc2)cc1 (stereo not drawn) | 63* | -14 | 45 | 63* | -10 | 59* | 64*
SMILES | TIM10 inh | PfHsp90 yeast 2 | tim23-1 inh | tim10-1 inh | SKKanGAS inh | tim10-1 confirm | TIM10 conf
CC(C)[C@H](NC(=O)c1ccccc1Cl)C(=O)OCC(=O)N1CCCCC1 | -10 | x | 5 | -1 | x | x | x
Cc1cn(CC(=O)NCC2CCCO2)c(=O)[nH]c1=O (stereo not drawn) | x | 6 | x | x | x | x | x
Cc1cc(Sc2nc(N)ncc2[N+](=O)[O-])ncn1 | 49* | 39 | 41 | 51* | -2 | 48* | 32*
COc1ccc(/C(N)=N/OC(=O)CCCc2ccccc2)cc1OC | 6 | 6 | 6 | 29 | -5 | x | x
CO/N=C/c1ccc(Sc2ccccc2N)c([N+](=O)[O-])c1 | 44* | -13 | 29 | 49* | -4 | 35* | 25
CCOc1ccc(Nc2ncnc3c2cnn3C)cc1 | -4 | 7 | 18 | 13 | 21 | x | x
O=C(c1cc(COc2ccc(F)cc2Cl)on1)N1CCC(OCc2cccnc2)CC1 | 52* | -2 | 3 | 53* | -17 | 48* | 52*
COc1ccc(Nc2ncnc3c2c(C)c(C)n3CCCN(C)C)cc1 | -6 | -8 | 0 | 8 | -1 | x | x
COc1ccccc1C(=O)Oc1cc(N)n(S(=O)(=O)c2ccccc2)n1 | 29 | -20 | 26 | 40 | 6 | 24 | x
CCC1=NN2C(=N)/C(=C\c3cccn3-c3c(C)cccc3C)C(=O)N=C2S1 | 38 | -66 | 40 | 33 | 44 | x | x
Cn1c(/C=C/c2ccc([N+](=O)[O-])o2)nc2ccccc2c1=O | 77* | 98* | -3 | 77* | 48 | 58* | -20
Cc1cc(C(=O)NC2CCCc3c2cnn3-c2ccc(C(C)(C)C)cc2)n[nH]1 (stereo not drawn) | 11 | -51 | 30 | 32 | 5 | x | x
COc1ccccc1CNCC(O)(c1ccc(Cl)cc1)c1ccc(Cl)cc1 | 52* | x | 34 | 46* | 29 | 16 | 44*
Cc1ccc(O)c(-c2cc(-c3ccccc3C)[nH]n2)c1 | 66* | -48 | -9 | 52* | 42 | 18 | -1
CCC(=NCc1ccco1)c1c(C(F)(F)F)[nH]n(-c2nc3ccccc3s2)c1=O | 44* | 17 | 19 | 65* | 12 | 63* | 41*
CCC1CSC(Nc2ccc(C(=O)/C=C/c3cccc(C)c3)cc2)=N1 (stereo not drawn) | 62* | -14 | -3 | 57* | 40 | 44* | 62*
COc1ccc(Cl)cc1C(=O)Nc1cccnc1 | 0 | -8 | -4 | -1 | 2 | x | x
CCCCOc1ccc2ccccc2c1C=O | 29 | 2 | 45 | 27 | 9 | x | x
